Screens deposited in PubChem by several laboratories.
NCOA1 inh – human NCOA1 inhibition | AID 588354 | HEK293 GAL4-SRC1 luciferase reporter, luminescence | 360,000 compounds, 0.12% hits | inhibition, % at 3.6 µM | Q15788;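 active means inhibition above the campaign mean plus 3 SD, with each screening campaign given its own cutoff, cut at about 60% in these data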;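 further: 0% = DMSO treated cells and 100% = gossypol at 36 µM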
Target sequence (Q15788 whole entry, looked up, the tested form may be a part): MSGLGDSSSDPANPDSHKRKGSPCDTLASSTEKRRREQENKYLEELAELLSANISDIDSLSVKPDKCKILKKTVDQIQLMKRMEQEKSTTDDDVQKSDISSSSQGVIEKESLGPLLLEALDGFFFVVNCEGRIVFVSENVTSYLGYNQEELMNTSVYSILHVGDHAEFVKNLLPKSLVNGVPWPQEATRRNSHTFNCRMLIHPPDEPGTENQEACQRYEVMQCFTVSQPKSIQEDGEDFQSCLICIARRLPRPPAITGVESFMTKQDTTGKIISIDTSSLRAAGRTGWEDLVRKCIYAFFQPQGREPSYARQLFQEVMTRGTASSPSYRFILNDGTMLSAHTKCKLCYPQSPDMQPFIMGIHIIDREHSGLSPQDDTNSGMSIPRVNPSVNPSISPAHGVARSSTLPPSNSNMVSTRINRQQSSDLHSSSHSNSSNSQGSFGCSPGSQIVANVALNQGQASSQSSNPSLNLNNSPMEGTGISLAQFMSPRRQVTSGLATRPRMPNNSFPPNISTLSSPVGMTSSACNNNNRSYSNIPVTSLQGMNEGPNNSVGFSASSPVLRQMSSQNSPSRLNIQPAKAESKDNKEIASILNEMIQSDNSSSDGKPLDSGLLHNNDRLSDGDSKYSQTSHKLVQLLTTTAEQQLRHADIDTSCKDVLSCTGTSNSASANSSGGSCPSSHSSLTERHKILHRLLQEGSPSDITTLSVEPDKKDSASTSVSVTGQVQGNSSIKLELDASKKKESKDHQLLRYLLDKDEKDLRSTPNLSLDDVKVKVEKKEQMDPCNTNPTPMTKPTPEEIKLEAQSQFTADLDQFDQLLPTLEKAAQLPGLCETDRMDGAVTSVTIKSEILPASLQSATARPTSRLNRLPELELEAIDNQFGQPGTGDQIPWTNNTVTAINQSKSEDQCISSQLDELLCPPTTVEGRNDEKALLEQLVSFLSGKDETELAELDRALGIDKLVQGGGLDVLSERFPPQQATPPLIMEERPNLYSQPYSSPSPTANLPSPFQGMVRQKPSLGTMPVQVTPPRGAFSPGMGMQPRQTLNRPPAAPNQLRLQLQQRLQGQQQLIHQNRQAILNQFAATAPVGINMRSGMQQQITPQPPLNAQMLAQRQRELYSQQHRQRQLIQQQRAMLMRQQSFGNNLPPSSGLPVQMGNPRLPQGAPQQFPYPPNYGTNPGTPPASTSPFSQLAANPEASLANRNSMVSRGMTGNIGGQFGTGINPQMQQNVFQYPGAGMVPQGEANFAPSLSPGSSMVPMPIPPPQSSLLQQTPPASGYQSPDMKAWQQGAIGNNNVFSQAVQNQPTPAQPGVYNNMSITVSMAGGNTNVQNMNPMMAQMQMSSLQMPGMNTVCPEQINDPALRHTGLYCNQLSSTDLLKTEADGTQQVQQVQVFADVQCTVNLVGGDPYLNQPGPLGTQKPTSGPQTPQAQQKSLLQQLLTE
COUP-TFII inh – NR2F2 (human) inhibition, primary screen. HEK293T NGFI-A luciferase reporter, luminescence. AID 686940. 370,000 compounds, 0.7% hits. inhibition, % at 8.6 µM;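 active means inhibition above a per-plate cutoff, mean inhibition of test wells between control levels plus 3 SD, cut at about 38% in these data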;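 further: cells cotransfected with COUP-TFII expression vector driving the NGFI-A reporter; 0% = median of COUP-TF2 test wells and 100% = reporter-only cells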
Gli-Sufu antag – antagonists of Gli-Sufu signaling; Sufu-KO-LIGHT fibroblasts, Gli luciferase reporter luminescence; inhibition, % at 5 µM; 340,000 compounds, 0.74% hits;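 active means inhibition above about 55%, limit read from the data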;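 further: 0% = DMSO-treated cells and 100% = wells with medium but no cells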
LRH-1 inv ag – NR5A2 inverse agonism in reporter assay | O00482 | HEK293T StAR-luciferase reporter, LRH-1 transfected, 24 h | inhibition, % at 3.6 µM | 360,000 compounds, 0.13% hits;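 active means inhibition above the mean inhibition of all tested compounds plus 3 SD, cut at about 73% in these data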;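 further: 0% = DMSO wells and 100% = reporter-only cells lacking LRH-1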
SRC3 inh – human NCOA3 inhibition; HEK293 GAL4-SRC3 luciferase reporter, luminescence; inhibition, % at 3.6 µM; 360,000 compounds, 0.17% hits;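 active means inhibition above a per-campaign cutoff, the mean of all compounds plus 3 SD, cut at about 60% in these data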;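 further: 0% = DMSO-treated cells and 100% = gossypol-treated cells at 36 µM; higher means less SRC3-driven luciferase light from the GAL4 reporter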
NCOA2 inhibitor – inhibits human steroid receptor coactivator 2. Q15596. HEK293 GAL4-SRC2 luciferase reporter, luminescence. inhibition, % at 9 µM. 370,000 compounds, 0.17% hits. AID 651957;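 active means inhibition above the mean inhibition of all tested compounds plus 3 SD, set per campaign, cut at about 52% in these data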;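 further: 0% = DMSO treated cells and 100% = cells given Gossypol at 36 µM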
VP16 Luc counter – VP16 inhibition counter-screen for COUP-TFII; shares compounds with COUP-TFII inh; HEK293 Gal4-VP16 luciferase reporter, luminescence; inhibition, % at 8.5 µM; 2,500 compounds, 25% hits; AID 687007; in the data active means inhibition above about 13%
COUP-TFII conf – confirmation of human COUP-TFII (NR2F2) inhibitors | AID 687008 | 2,500 compounds, 45% hits | inhibition, % at 8.5 µM | shares compounds with COUP-TFII inh | HEK293 NGFI-A luciferase reporter, luminescence;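 active means mean inhibition over three repeats above a set limit taken from the earlier primary screen, cut at about 38% in these data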;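 further: 100% = cells given the luciferase reporter alone without the COUP-TF2 vector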
* marks the source's active call; other numbers are inactive results. This is a sample that favours compounds with a hit; in the whole collection about 1.3% have one here.

For COc1ccc(S(=O)(=O)N2CCOC2CNC(=O)C(=O)NCCc2ccc(OC)c(OC)c2)cc1 (stereo not drawn) the results were NCOA1 inh 12.3, COUP-TFII inh 12.5, Gli-Sufu antag 23.0, LRH-1 inv ag 16.3, SRC3 inh 13.6 and NCOA2 inhibitor 17.0.
For CCOC(=O)c1cc(-c2ccccc2)n(CCC(=O)O)c1C the results were NCOA1 inh 1.9, COUP-TFII inh 10.5, Gli-Sufu antag -5.8, LRH-1 inv ag -6.2, SRC3 inh -4.4 and NCOA2 inhibitor 18.4.
For Clc1ccc(-c2noc(CSc3nnc(-c4ccncc4)n3-c3ccccc3)n2)cc1 the results were NCOA1 inh -3.4, COUP-TFII inh 64.8*, Gli-Sufu antag 9.4, LRH-1 inv ag 9.7, SRC3 inh 34.7, NCOA2 inhibitor 25.8, VP16 Luc counter -3.3 and COUP-TFII conf 12.7.
Screening Nc1c(Cl)ncnc1NCCc1ccc(O)cc1 returned NCOA1 inh 26.9, COUP-TFII inh 47.3*, Gli-Sufu antag 21.0, LRH-1 inv ag 20.8, SRC3 inh 14.0, NCOA2 inhibitor 21.5, VP16 Luc counter 6.3 and COUP-TFII conf 31.7.
For CCOc1ccc(C(=O)CCC(=O)N2CCN(c3ccc(O)cc3)CC2)cc1 the results were NCOA1 inh -33.1, COUP-TFII inh 17.3, Gli-Sufu antag 3.4, LRH-1 inv ag -4.4, SRC3 inh 17.2 and NCOA2 inhibitor -3.7.
O=C(CNc1cccc(F)c1)Nc1cccc(S(=O)(=O)N2CCCCC2)c1 was read as NCOA1 inh -4.2, COUP-TFII inh -16.2, Gli-Sufu antag -4.5, LRH-1 inv ag -10.1, SRC3 inh 5.4 and NCOA2 inhibitor 5.9.
`COCCN1Cc2cc(C(=O)OC)c3c(c2C1=O)c1cc(F)ccc1n3S(=O)(=O)c1cccc(C)c1` gave COUP-TFII inh 8.4 and NCOA2 inhibitor -1.8.
Screening O=C(O)CCCCCN1C(=O)CSC1=S returned NCOA1 inh 4.0, COUP-TFII inh 45.5*, Gli-Sufu antag 7.7, LRH-1 inv ag 22.4, SRC3 inh 33.8, NCOA2 inhibitor 80.5*, VP16 Luc counter 4.6 and COUP-TFII conf 3.8.
For Cc1cc2c(NCCc3ccccc3)ncnc2s1 the results were NCOA1 inh -26.5, COUP-TFII inh 50.0*, LRH-1 inv ag -52.8, SRC3 inh -41.3, NCOA2 inhibitor 7.2, VP16 Luc counter -132.7 and COUP-TFII conf 28.6.
`COc1ccc(C(=O)C2CCN(c3ncnc4sccc34)CC2)cc1` gave COUP-TFII inh 76.2*, VP16 Luc counter 4.5 and COUP-TFII conf 68.3*.
CCN1CCN(Cc2ccc(NC(=O)c3cccc(-c4ccc5nc(NC(=O)C6CC6)sc5n4)c3)cc2C(F)(F)F)CC1 was read as COUP-TFII inh 39.5*, NCOA2 inhibitor 37.2, VP16 Luc counter 10.8 and COUP-TFII conf 40.1*.
For COc1ccc(S(=O)(=O)/N=C2\C=C(Nc3ccc(O)cc3)C(=O)c3ccccc32)cc1 the results were NCOA1 inh 89.5*, COUP-TFII inh 70.7*, Gli-Sufu antag 95.3*, LRH-1 inv ag 92.6*, SRC3 inh 88.0*, NCOA2 inhibitor 73.9*, VP16 Luc counter 83.0* and COUP-TFII conf 91.6*.
`NC(=Nc1nc(-c2ccccn2)cc2ccccc12)c1ccccn1` gave NCOA1 inh 71.1*, COUP-TFII inh 41.6*, Gli-Sufu antag 86.5*, LRH-1 inv ag 57.3, SRC3 inh 81.2*, NCOA2 inhibitor -68.6, VP16 Luc counter -7.7 and COUP-TFII conf -1.7.
COc1ccccc1OCc1ccc(C(=O)Nc2ccncc2)o1 was read as NCOA1 inh 9.9, COUP-TFII inh 38.9*, Gli-Sufu antag 12.8, LRH-1 inv ag -2.2, SRC3 inh 31.7, NCOA2 inhibitor 8.4, VP16 Luc counter 3.2 and COUP-TFII conf 15.5.
Screening Cc1c(CC(=O)NCCCC(=O)O)c(=O)oc2cc3c(cc12)CCC(C)(C)O3 returned NCOA1 inh 25.0, COUP-TFII inh 51.1*, Gli-Sufu antag 3.1, LRH-1 inv ag 40.1, SRC3 inh 40.7, NCOA2 inhibitor 74.7*, VP16 Luc counter 61.0* and COUP-TFII conf 37.1.
Screening C[C@@H]1[C@@H](Sc2ccccc2)CC(=O)O[C@@H]1c1ccc(-c2ccccc2)cc1 returned NCOA1 inh 13.0, COUP-TFII inh 6.9, Gli-Sufu antag 6.3, LRH-1 inv ag 24.3, SRC3 inh 14.4 and NCOA2 inhibitor 23.5.
O=C(Nc1ccc(Cl)cn1)C1CCN(S(=O)(=O)c2cccs2)CC1 was read as NCOA1 inh -21.2, COUP-TFII inh 52.9*, Gli-Sufu antag 3.8, LRH-1 inv ag 21.5, SRC3 inh 6.9, NCOA2 inhibitor 20.5, VP16 Luc counter 5.6 and COUP-TFII conf 32.3.
For Cc1cc2nc(C3CCCN(C(=S)Nc4ccccc4C)C3)[nH]c2cc1C (stereo not drawn) the results were NCOA1 inh 13.9, COUP-TFII inh 45.1*, Gli-Sufu antag -1.6, LRH-1 inv ag 14.7, SRC3 inh 6.7, NCOA2 inhibitor 21.2, VP16 Luc counter -33.9 and COUP-TFII conf -7.3.
Screening Cc1cccc(Cl)c1NC(=O)N1CCCN(c2nc3ccc(Cl)cc3s2)CC1 returned NCOA1 inh 23.4, COUP-TFII inh 48.8*, Gli-Sufu antag 7.0, LRH-1 inv ag 14.4, SRC3 inh 21.6, NCOA2 inhibitor 6.9, VP16 Luc counter -20.2 and COUP-TFII conf 41.2*.
For CN(C)S(=O)(=O)c1ccc(C(=O)NC2CCCc3ccccc32)cc1 (stereo not drawn) the results were NCOA1 inh -5.2, COUP-TFII inh 63.3*, Gli-Sufu antag -1.3, LRH-1 inv ag 7.9, SRC3 inh 14.2, NCOA2 inhibitor -6.9, VP16 Luc counter -2.8 and COUP-TFII conf -2.4.
O=C1N(CC[C@@H](O)c2ccccc2)CCC12CCC(c1ccccc1)CC2 (stereo partly drawn) was read as COUP-TFII inh 29.2.
`COC(=O)c1ccc(-n2c(C)cc(C(=O)CSc3ccc(NC(C)=O)cc3)c2C)cc1` gave NCOA1 inh -11.4, COUP-TFII inh 23.7, Gli-Sufu antag -8.5, LRH-1 inv ag 8.3, SRC3 inh 21.7 and NCOA2 inhibitor 10.9.
For Cc1cc(NC(=O)CS(=O)(=O)c2cn(Cc3ccccc3Cl)c3ccccc23)no1 the results were NCOA1 inh 15.7, COUP-TFII inh 27.6, Gli-Sufu antag -2.9, LRH-1 inv ag 19.8, SRC3 inh -5.4 and NCOA2 inhibitor 10.4.
Screening CC(C)(C)NC(=O)c1cccc(NC(=O)c2ccco2)c1 returned NCOA1 inh 4.4, COUP-TFII inh -15.7, Gli-Sufu antag -4.8, LRH-1 inv ag 10.9, SRC3 inh 1.2 and NCOA2 inhibitor 4.9.
Screening O=C(Cc1ccccc1)N1O[C@H]2C=C[C@@H]1C2 returned COUP-TFII inh 8.0 and NCOA2 inhibitor -15.6.
